Compounds without any hit were thinned out: in the full panel of roughly 83,000, 20% have a hit.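 Compound tested at a single concentration for 48 hours in 96-well plates; a percent growth value below 10 was scored as active.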 Activity calls are given as the source filed them.
How the values were obtained:
Experiment in all cases: NCI-60 one-dose screen, 48 h (100 = growth as untreated, 0 = no growth, -100 = all killed)
Settings in all cases: 10 µM unless noted
[1] = tested on: NCI-H226 lung
[2] = tested on: NCI-H322M lung
[3] = tested on: HOP-62 NSCLC
[4] = tested on: NCI-H460 lung
[5] = tested on: HOP-92 NSCLC
[6] = tested on: NCI-H522 lung
[7] = tested on: A549/ATCC NSCLC
[8] = tested on: 786-0 renal
[9] = tested on: COLO 205 colon
[10] = tested on: DU-145 prostate
[11] = tested on: K-562 leukemia
[12] = tested on: MALME-3M melanoma
[13] = tested on: MDA-MB-231 breast
[14] = tested on: RXF 393 renal
[15] = tested on: SF-268 CNS
[16] = tested on: SF-295 CNS
[17] = tested on: SF-539 CNS
[18] = tested on: UACC-257 melanoma
[19] = tested on: M14 melanoma

Row | Compound | growth [1] | growth [2] | growth [3] | growth [4] | growth [5] | growth [6] | growth [7] | growth [8] | growth [9] | growth [10] | growth [11] | growth [12] | growth [13] | growth [14] | growth [15] | growth [16] | growth [17] | growth [18] | growth [19]
1 | Cc1c(O)c(=O)ccn1-c1nc2ccccc2s1 | 92.5% (inactive) | 88% (inactive) | 87.3% (inactive) | 99.3% (inactive) | 98.4% (inactive) | 75.4% (inactive) | 92.5% (inactive) | 84.6% (inactive) | 96.4% (inactive) | 103% (inactive) | 110% (inactive) | 96.6% (inactive) | 93.2% (inactive) | 87.8% (inactive) | 90.6% (inactive) | 105% (inactive) | 102% (inactive) | 90% (inactive) | 84.2% (inactive)
2 | Fc1ccc(N/N=C/c2ccc(-n3cccn3)cc2)cc1 | 92.3% (inactive) | 99.9% (inactive) | 82.1% (inactive) | 106% (inactive) | 105% (inactive) | 77.2% (inactive) | 93.7% (inactive) | 104% (inactive) | 98.1% (inactive) | 93.8% (inactive) | 93.3% (inactive) | 106% (inactive) | 80.1% (inactive) | 105% (inactive) | 81.3% (inactive) | 87.6% (inactive) | 100% (inactive) | 118% (inactive) | 88.8% (inactive)
3 | COc1ccc2[nH]c(-c3ccccc3)c(C=C(C#N)C#N)c2c1 | 55.1% (inactive) | 59.1% (inactive) | 37.4% (inactive) | 15.3% (inactive) | -7.8% (active) | -18.4% (active) | 37% (inactive) | 33.9% (inactive) | 38.2% (inactive) | 35.2% (inactive) | -11.9% (active) | 55.1% (inactive) | 57.9% (inactive) | 22.4% (inactive) | 49.1% (inactive) | -35.2% (active) | 14% (inactive) | 69.8% (inactive) | 5.54% (active)
4 | COc1ccc(C2N(c3cc(OC)c(OC)c(OC)c3)C(=O)C2(F)F)cc1F (stereo not drawn) | 75.5% (inactive) | 91.2% (inactive) | 38.4% (inactive) | 27.2% (inactive) | 60.8% (inactive) | 17.5% (inactive) | 48.6% (inactive) | 75.3% (inactive) | 16.3% (inactive) | 25.2% (inactive) | 10.5% (inactive) | 64.1% (inactive) | 54% (inactive) | 49.4% (inactive) | 52.9% (inactive) | 48.3% (inactive) | 21.6% (inactive) | 50% (inactive) | 24.2% (inactive)
5 | N#Cc1c(-c2ccc(F)cc2)c(C#N)c2c(C#N)c(N)nn2c1N | 82.2% (inactive) | 97.5% (inactive) | 81% (inactive) | 98.7% (inactive) | 76.9% (inactive) | 85.7% (inactive) | 92% (inactive) | 94.2% (inactive) | 98.4% (inactive) | 89.8% (inactive) | 106% (inactive) | 110% (inactive) | 102% (inactive) | 84.4% (inactive) | 93.3% (inactive) | 101% (inactive) | 90.8% (inactive) | 110% (inactive) | 105% (inactive)
6 | C=C1C(=O)O[C@H]2[C@H]1CC/C(COC(=O)n1ccnc1)=C\CC[C@@]1(C)O[C@@H]21 | 92.4% (inactive) | 113% (inactive) | 92.5% (inactive) | 104% (inactive) | 94.4% (inactive) | – | 93% (inactive) | 102% (inactive) | 64.6% (inactive) | 96.8% (inactive) | 86.7% (inactive) | 90.8% (inactive) | 95.9% (inactive) | 102% (inactive) | 110% (inactive) | 100% (inactive) | 102% (inactive) | 90.7% (inactive) | 84.3% (inactive)
7 | CCc1n(Cc2ccc3ccccc3c2)c2ccccc2[n+]1Cc1ccc2ccccc2c1 | 64.9% (inactive) | 90.7% (inactive) | 81.3% (inactive) | 53.6% (inactive) | 21.8% (inactive) | 12.1% (inactive) | 74.2% (inactive) | 89% (inactive) | 25% (inactive) | 67.7% (inactive) | 35.3% (inactive) | 54.1% (inactive) | 60.3% (inactive) | 94.1% (inactive) | 64.7% (inactive) | 93.3% (inactive) | 68.8% (inactive) | 59% (inactive) | 48.7% (inactive)
8 | O=C1[C@@H](OS(=O)(=O)CC(F)(F)F)[C@H](c2ccc(F)cn2)N1c1cc2c3ccccc3ccc2c2ccccc12 | 92.3% (inactive) | 104% (inactive) | 88.6% (inactive) | 104% (inactive) | 71.4% (inactive) | 35.7% (inactive) | 82.5% (inactive) | 71.7% (inactive) | 101% (inactive) | 84.5% (inactive) | 44.5% (inactive) | 95% (inactive) | 71.2% (inactive) | 85.9% (inactive) | 78.9% (inactive) | 83.3% (inactive) | 87.1% (inactive) | 79% (inactive) | 72.9% (inactive)
9 | CC(=O)Nc1nc2c(c(N)c1C#N)C(c1cccc(Cl)c1)C1=C(CCCC1=O)N2c1sc2c(c1C#N)CCCC2 (stereo not drawn) | 55.5% (inactive) | 93.3% (inactive) | 67.3% (inactive) | 53.1% (inactive) | 40.1% (inactive) | – | 32.8% (inactive) | 57.6% (inactive) | 59.6% (inactive) | 72.5% (inactive) | 29.8% (inactive) | 83.3% (inactive) | 67.1% (inactive) | 16.2% (inactive) | 66.3% (inactive) | 44% (inactive) | 65% (inactive) | 54.4% (inactive) | 52.2% (inactive)
10 | O=CN1N=C(c2ccc(F)cc2)CC1c1cccc(Nc2ccnc3cc(C(F)(F)F)ccc23)c1 (stereo not drawn) | 60.3% (inactive) | 85.1% (inactive) | 60.8% (inactive) | 46.7% (inactive) | 67.4% (inactive) | 45.6% (inactive) | 61% (inactive) | 76.1% (inactive) | 32.3% (inactive) | 70.9% (inactive) | 22.7% (inactive) | 67.9% (inactive) | 72.5% (inactive) | 71.2% (inactive) | 51.9% (inactive) | 44.2% (inactive) | 77.5% (inactive) | 48.6% (inactive) | 70% (inactive)
